Pf Dd2 growth = Plasmodium falciparum Dd2 growth inhibition. P. falciparum Dd2 growth, SYBR Green, 72 h. Potency, µM (titrated, usually from 28.9 µM), inactives show at the top dose activity, negative = inhibition, most hits filed as inhibitors. 4.3% of 120,000 active. AID 1347417; active = well fitted inhibition curve with a large enough effect;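 note: plate controls were DMSO vehicle for no effect and reference drug for full effect; nearly all actives have a fitted effect of over 65% in size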
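Infected erythrocytes (Dd2, 0.3% parasitemia, 2.5% hematocrit final) are added to compound in RPMI-1640/Albumax II medium, grown 72 h at 37C in low oxygen, then lysed with saponin/Triton-X containing SYBR Green and read by fluorescence.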
* marks the source's active call; other numbers are inactive results; i = inactive; ! = not active in a repeat; [ ] = another dose, or the depositor's remark. The sample as a whole holds a higher share of hits than the screen did. Potency is the fitted concentration of half-maximal effect.

SMILES	Pf Dd2 growth
O=C(Nc1ccc([C@@H](O)[C@H]2COCC(=O)N2Cc2ccc(F)cc2)cc1)c1cccnc1	-29.4%
O=C1Cc2c(-c3ccccc3OCc3ccccc3)n[nH]c2CN1Cc1ccccn1	10µM*
CNC(=O)N1CCC(Cc2nncn2C)C1 (stereo not given)	-23.2%
O=C1NC2(CCN(Cc3ccc(OC(F)(F)F)cc3)C2)COc2ccccc21 (stereo not given)	8.9%
COc1ccc(NC(=O)Cn2c(N3CCc4ccccc4C3)nc(C)cc2=O)cc1Cl	-28.8%
Cc1c(CO)cccc1NC(=O)c1ccc(CN2CCCC(C)C2)cc1 (stereo not given)	-8.4%
Cn1nccc1CN1CCCC(c2nn(-c3ccc(Cl)cc3)c(=O)[nH]2)C1 (stereo not given)	-15.9%
CCN(C(=O)Cn1c(SCC(=O)Nc2ccc(OC)cc2)nc2ccccc21)c1cccc(C)c1	10µM*
CC(C)N(Cc1nccn1C)C(=O)c1cc(Cn2cnc3ccccc32)[nH]n1	-16.3%
CN(C(=O)Cc1ccc(F)cc1)C1CCCc2ccccc21 (stereo not given)	15.8µM*
COc1ccc(CNC(=O)C2CCc3nc(N4CCN(C(C)=O)CC4)sc3C2)cc1 (stereo not given)	i
Cc1ccc(NC(=O)N2CCC(Oc3ncccc3C(=O)N3CCCCC3)C2)cc1 (stereo not given)	-17.0%
O=C(Nc1cccc(C(F)(F)F)c1)O[C@@H]1CO[C@H]2[C@@H]1OC[C@@H]2n1cc(-c2ccccn2)nn1	10µM*
Cc1ccc(F)cc1-n1nc(-c2c(C)nc3scc(CC(=O)NCC(C)C)n3c2=O)cc1C	i
O=C(c1nc(-c2cccc(C(F)(F)F)c2)c2cnccn12)N1CCOCC1	-3.8%
CNC(C)c1cccnc1 (stereo not given)	6.9%[44.1 µM]
COc1ccccc1CC(=O)NC(C)C(=O)N1CCN(c2ccccn2)CC1 (stereo not given)	i
COC1C(=O)N(C2CCN(C(=O)CCc3c[nH]c4ccccc34)CC2)C12CCOCC2 (stereo not given)	-11.3%
CCOC(=O)c1ccc(N2C(=O)[C@@H]3Cc4nc[nH]c4CN3C2=O)cc1	-16.7%[44.1 µM]
CC(C)N1CCN(C2CCOC3(CCN(C(=O)Cc4cccc(F)c4)CC3)C2)CC1 (stereo not given)	-22.6%
CC(C)(C)c1nc(C(=O)N2CCN(c3ncccn3)CC2)n2ccccc12	-25.4%
COC1CN(c2cccc(F)c2)C12CCN(C(=O)NC1CCCCC1)CC2 (stereo not given)	6.31µM*
COc1ccc(N2CCN(C(=O)c3cc4c(=O)n(Cc5ccccc5)ccc4nc3C)CC2)cc1	-16.3%
COc1ccc(-c2cc(N3CCC(NC(=O)c4ccc(Br)cc4)C3)n[nH]2)cc1 (stereo not given)	-21.8%
COc1ccc(-c2ccc3nnc(CNC(=O)C(C)Oc4cccc(Cl)c4)n3n2)cc1 (stereo not given)	-24.9%
SMILES	Pf Dd2 growth
Cc1ccc(C)c(NC(=O)CN2C(=O)C(C)(C)c3ccccc32)c1	9.7%
CCNCc1ccc(-c2ccccc2)o1	-27.1%
CC(=O)N1CCN(C(=O)C2(C)CCc3cnc(Nc4ccccc4)nc32)CC1 (stereo not given)	21.2%[44.1 µM]
COCC1CN(C(C)=O)CC12CCN(C(=O)c1ccc(C)c(F)c1)CC2 (stereo not given)	i
C[S+](=O)([O-])c1ccc(-c2nc(C(=O)NC3CC3)n3ccccc23)cc1	i
CC(C)CNC(=O)N1CCC2(CC1)CC(N(C)Cc1ccccc1)CCO2 (stereo not given)	16.4%
COc1ccc(CNC(=O)N2CCC3(C2)C(=O)N(C)c2ccccc23)cc1 (stereo not given)	-21.6%
CCOc1ccccc1NC(=O)N1CCCC(Cc2ncc(C)n2C(C)C)C1 (stereo not given)	1.78µM*
Cc1ccc(CN2CCCC3(COc4ccccc4C(=O)N3)C2)cc1 (stereo not given)	12.6µM*
COc1ccc(C(=O)c2c(N)c(-c3nc(-c4ccc5c(c4)OCO5)cs3)c3ccccn23)cc1	15.9%
COc1cccc(N2CC3(COCC2=O)CN(c2ccc(C(F)(F)F)cn2)C3)c1	-20.7%[44.1 µM]
O=C1CC(c2ccccc2)N(Cc2ccncc2)CCCN(C(=O)c2ccc3ncccc3c2)CCN1 (stereo not given)	6.31µM*
CCN1c2cc(C(=O)NCc3ccccc3OC)ccc2C(=O)N2CCCCCC21 (stereo not given)	5.01µM*
COCC1CN(C(C)=O)CC12CCN(S(=O)(=O)c1ccc(OC)cc1)CC2 (stereo not given)	-10.9%
COc1cccc(C(O)c2nc(C(=O)Nc3ccc4c(c3)NC(=O)CO4)c(C)o2)c1 (stereo not given)	i
Cc1cc(Br)ccc1NC(=O)C[C@H]1NC(=O)c2ccccc2NC1=O	-13.9%
O=C(N[C@@H]1CN(Cc2ccc(F)cc2Cl)C[C@H]1CO)C1CC1	-5.4%
Cc1ccc2nc(-c3ccccn3)c(Nc3ccccc3C)n2c1	8.91µM*
O=c1[nH]ccn1C1CCN(Cc2cncs2)CC1	2.2%[44.1 µM]
CNC(=O)N1CCC(Cc2noc(C3CCOCC3)n2)C1 (stereo not given)	1.6%
O=c1[nH]c(C2CCCN(Cc3cccc(-c4cccs4)c3)C2)nc2ccc(F)cc12 (stereo not given)	8.91µM*!
c1cc2nc(C3CCCCN3)[nH]c2cn1 (stereo not given)	-15.4%[44.1 µM]
COCCN1C[C@H]2CN(Cc3nccs3)CCN2C1=O	13.9%[44.1 µM]
COCCN1C(=O)c2ccccc2C(C(=O)Nc2cccc(C)n2)C12CCCCC2 (stereo not given)	i
O=C(C1CCCCC1)N1CCC(N2C(=O)C(O)C23CCCCC3)CC1 (stereo not given)	-27.4%
SMILES	Pf Dd2 growth
COc1ccc(-c2nn(C)c3sc(C(=O)NCCN(C)C)cc23)cc1OC	-32.1%
COc1cc2c(cc1OC)C(COc1ccccc1OC)N(C(=O)COc1ccc(Cl)cc1)CC2 (stereo not given)	8.91µM*
COCCNC(=O)c1ccc(OC2CCN(CC3CCOC3)CC2)c(Cl)c1 (stereo not given)	-11.4%
CCOc1ccc(-n2c(SCC(=O)Nc3ccc4c(c3)OCCO4)nc3c([nH]c4ccccc43)c2=O)cc1	i
Cc1ccc(Cl)cc1N1CCN(C(=O)c2cc3c(=O)n(C)c4ccccc4c3s2)CC1	32.0%[5.79 µM]
COCc1nc2nccc(-c3ccc4c(c3)CC(C)O4)n2n1 (stereo not given)	-21.4%
CN1[C@@H](CCC(=O)N2CCCC2)CNC(=O)[C@H]2NCC[C@H]21	26.5%[44.1 µM]
Cc1cc(C(=O)N2CCC3(CC2)CC(N(C(=O)c2ccccc2)C2CC2)CCO3)n(C)n1 (stereo not given)	-24.2%
CCOc1ccc(C2c3c(-c4ccccc4O)n[nH]c3C(=O)N2Cc2ccncc2)cc1 (stereo not given)	14.1µM*
CCn1c(SCC(=O)Nc2cc(Cl)ccc2OC)nc2c([nH]c3ccccc32)c1=O	i
Cc1cc(C)n(C)c(=O)c1C(=O)N1CCC2(CC1)CNC(C(=O)O)C2 (stereo not given)	-6.5%
CCC(c1cccnc1)N(C)C(=O)C1CCN(C(=O)C2CCCC2)CC1 (stereo not given)	5.4%
COc1cccc(C(=O)NCc2cccnc2Oc2ccc(C)nc2)c1C	-7.6%
COc1ccc(CC(=O)N2CCC(Cc3nc(-c4ccc(OC)cc4)no3)CC2)cc1	i
O=C(NCc1ccccc1)C1CCN(c2ncnc3c2nc2n3CCCCC2)CC1	22.1%
O=C(O)C1CCc2nnc(C3CCN(C(=O)c4ccc5c(c4)OC(F)(F)O5)C3)n21 (stereo not given)	23.0%
COc1ccc(C(=O)N2CCc3ccc(C(=O)NC(C)C)cc32)cc1	-9.7%
O=C(CSc1nc2c([nH]c3ccccc32)c(=O)n1-c1ccc(Cl)cc1)N1CCc2ccccc21	61.2%

Assay outcomes as filed in PubChem BioAssay.
